Laboratory results: PubChem BioAssay (EPA / NIEHS)
The source made the active and inactive calls. The calls were made as follows: active = hit-call score of the fitted dose curve at least 0.9, where 1 is the maximum; inactive = score below 0.9.

Key:
[1] = CEETOX_H295R_OHPREG: CeeTox H295R High-throughput Steroidogenesis Assay for OH-Pregnenolone (OHPREG) (AID 2283434); settings: actives raise or lower the signal
Procedure, shortened: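 H295R cells pre-stimulated 48 h with 10 uM forskolin, then exposed 48 h to chemical in 0.1% DMSO. 17alpha-hydroxypregnenolone in medium quantified by MTBE extraction and HPLC-MS/MS; bidirectional fit versus DMSO, viability checked by MTT.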

[2] = CEETOX_H295R_CORTIC: CeeTox H295R High-throughput Steroidogenesis Assay for Corticosterone (CORTIC) (AID 2283437); settings: actives raise or lower the signal;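 also: corticosterone secreted into medium quantified by mass spectrometry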;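 as to AC50: human H295R adrenal cells prestimulated with forskolin before chemical exposure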
Procedure, shortened: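 H295R adrenal cells prestimulated 48 hours with 10 uM forskolin, then exposed 48 hours to chemical in 0.1% DMSO. Corticosterone in medium measured by HPLC-MS/MS after MTBE extraction; MTT viability in the same wells; bidirectional fit versus DMSO.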

[3] = CEETOX_H295R_CORTISOL: CeeTox H295R High-throughput Steroidogenesis Assay for Cortisol (AID 2283438); settings: actives raise or lower the signal;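 also: cortisol secreted into medium quantified by LC-MS/MS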
Procedure, shortened: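 Forskolin-primed H295R cells (10 uM, 48 h) treated 48 h with test chemical in 0.1% DMSO. Cortisol in medium quantified by MTBE extraction and HPLC-MS/MS; bidirectional fit vs DMSO, MTT viability in same wells.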

[4] = CEETOX_H295R_DOC: CeeTox H295R High-throughput Steroidogenesis Assay for DOC (AID 2283439); settings: actives raise or lower the signal
Procedure, shortened: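 H295R cells prestimulated 48 h with 10 uM forskolin, then exposed 48 h to test chemical (0.1% DMSO final). Medium 11-deoxycorticosterone measured by HPLC-MS/MS after MTBE extraction; bidirectional fit vs DMSO, viability checked by MTT in same wells.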

[5] = CEETOX_H295R_PROG: CeeTox H295R High-throughput Steroidogenesis Assay for Progesterone (PROG) (AID 2283442); settings: actives raise or lower the signal;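 as to AC50: human H295R adrenal cells primed with 10 µM forskolin before dosing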
Procedure, shortened: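 Measured analyte is progesterone secreted by H295R cells at 48 h of chemical treatment, following 10 uM forskolin priming. Quantitation used HPLC-MS/MS against a 7-point standard curve; cytotoxicity was checked by MTT absorbance.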

[6] = read-out: Tumor necrosis factor receptor superfamily member 6 (Homo sapiens) (UniProt P25445); assay: LTEA_HepaRG_FAS: Life Technologies and Expression Analysis (LTEA) Assay for Fas cell surface death receptor (FAS) using HepaRG (AID 2283447); settings: mRNA level, 48 h; actives raise or lower the signal
Procedure, shortened: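 Differentiated HepaRG cells in serum-free induction medium were exposed 48 h to 8 half-log concentrations up to 100 uM in 0.5% DMSO, in duplicate. FAS mRNA was measured by qRT-PCR normalised to ACTB, GAPDH and POLR2A; bidirectional fit versus DMSO.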

[7] = read-out: Fatty acid synthase (Homo sapiens) (UniProt P49327); assay: LTEA_HepaRG_FASN: Life Technologies and Expression Analysis (LTEA) Assay for Fatty Acid Synthase (FASN) using HepaRG (AID 2283448); settings: mRNA level, 48 h; actives raise or lower the signal;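 as to AC50: differentiated human HepaRG liver cells in serum-free induction medium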
Procedure, shortened: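 Differentiated HepaRG cells in serum-free induction medium exposed 48 h in duplicate to eight half-log concentrations, top 100 uM, 0.5% DMSO. FASN mRNA by qRT-PCR normalised to ACTB, GAPDH, POLR2A; bidirectional fit versus DMSO.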

[8] = read-out: Cyclin D2 (CCND2), CCND2 (gene 894); assay: LTEA_HepaRG_CCND2: Life Technologies and Expression Analysis (LTEA) Assay for Cyclin D2 (CCND2) using HepaRG (AID 2283449); settings: mRNA level, 48 h; actives raise or lower the signal;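 also: CCND2 transcript measured by TaqMan qRT-PCR and normalised to three housekeeping genes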
Procedure, shortened: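 Chemicals in 0.5% DMSO, eight half-log concentrations from 100 uM top, were applied in duplicate for 48 h to human HepaRG cells in serum-free induction medium. CCND2 mRNA by TaqMan qRT-PCR, normalised to ACTB/GAPDH/POLR2A; bidirectional fit versus DMSO.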

[9] = read-out: Cyclin Dependent Kinase Inhibitor 1A (CDKN1A), CDKN1A (gene 1026); assay: LTEA_HepaRG_CDKN1A: Life Technologies and Expression Analysis (LTEA) Assay for Cyclin Dependent Kinase Inhibitor 1A (CDKN1A) using HepaRG (AID 2283450); settings: mRNA level, 48 h; actives raise or lower the signal
Procedure, shortened: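 Gain or loss of CDKN1A transcript is scored by bidirectional fitting against 0.5% DMSO vehicle. Human HepaRG cultures receive chemicals for 48 h across an 8-point series peaking at 100 uM; expression comes from qRT-PCR.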

[10] = read-out: catalase (CAT), CAT (gene 847); assay: LTEA_HepaRG_CAT: Life Technologies and Expression Analysis (LTEA) Assay for catalase (CAT) using HepaRG (AID 2283452); settings: mRNA level, 48 h; actives raise or lower the signal
Procedure, shortened: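 HepaRG cells in serum-free induction medium, 0.5% DMSO vehicle, exposed 48 h in duplicate over 8 half-log concentrations from 100 uM. CAT mRNA measured by qRT-PCR, normalized to ACTB, GAPDH, POLR2A; bidirectional fit versus DMSO.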

[11] = read-out: flavin-containing dimethylaniline monooxygenases 3 (FMO3), FMO3 (gene 2328); assay: LTEA_HepaRG_FMO3: Life Technologies and Expression Analysis (LTEA) Assay for flavin-containing dimethylaniline monooxygenases 3 (FMO3) using HepaRG (AID 2283453); settings: mRNA level, 48 h; actives raise or lower the signal
Procedure, shortened: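 Differentiated HepaRG cells in serum-free induction medium, exposed 48 h in duplicate to 8 half-log concentrations up to 100 uM in 0.5% DMSO. FMO3 mRNA by qRT-PCR, normalized to ACTB, GAPDH, POLR2A; bidirectional fit vs DMSO.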

[12] = read-out: Cytochrome P450 (CYP1A1), CYP1A1 (gene 1543); assay: LTEA_HepaRG_CYP1A1: Life Technologies and Expression Analysis (LTEA) Assay for Cytochrome P450 (CYP1A1) using HepaRG (AID 2283454); settings: mRNA level, 48 h; actives raise or lower the signal
Procedure, shortened: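 Using HepaRG cultures with 0.5% DMSO as vehicle, eight-concentration exposures (max 100 uM) lasted 48 h. Transcript levels were measured by TaqMan qRT-PCR and normalized to ACTB, GAPDH and POLR2A.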

[13] = read-out: CFLAR gene, CFLAR (gene 8837); assay: LTEA_HepaRG_CFLAR: Life Technologies and Expression Analysis (LTEA) Assay for CFLAR gene using HepaRG (AID 2283455); settings: mRNA level, 48 h; actives raise or lower the signal
Procedure, shortened: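 Differentiated HepaRG cells in serum-free induction medium were exposed 48 h in duplicate to eight half-log concentrations up to 100 uM in 0.5% DMSO; mRNA measured by TaqMan qRT-PCR, normalized to ACTB, GAPDH, POLR2A; bidirectional fitting versus DMSO.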

[14] = read-out: Forkhead box O1 (FOXO1), FOXO1 (gene 2308); assay: LTEA_HepaRG_FOXO1: Life Technologies and Expression Analysis (LTEA) Assay for Forkhead box O1 (FOXO1) using HepaRG (AID 2283456); settings: mRNA level, 48 h; actives raise or lower the signal
Procedure, shortened: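 Differentiated HepaRG cells, in serum-free induction medium with 0.5% DMSO, exposed 48 h in duplicate to 8-point half-log series from 100 uM. FOXO1 mRNA measured by TaqMan qRT-PCR, normalized to ACTB, GAPDH, POLR2A; bidirectional fit versus DMSO.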

[15] = CEETOX_H295R_ESTRADIOL: CeeTox H295R High-throughput Steroidogenesis Assay for Estradiol (AID 2283440); settings: actives raise or lower the signal;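 also: estradiol secreted into medium quantified by LC-MS/MS after dansyl derivatisation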
Procedure, shortened: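 Readout is estradiol in conditioned medium, quantified by reverse-phase HPLC-MS/MS against a 7-point standard curve. Cells: H295R, forskolin-stimulated, then dosed 48 h in 0.1% DMSO; activity fitted in both directions relative to DMSO.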

[16] = CEETOX_H295R_ESTRONE: CeeTox H295R High-throughput Steroidogenesis Assay for Estrone (AID 2283441); settings: actives raise or lower the signal;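 also: estrone secreted into medium measured by LC-MS/MS after dansyl derivatization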
Procedure, shortened: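 H295R cells prestimulated 48 h with 10 uM forskolin, then exposed 48 h to chemicals in 0.1% DMSO final; estrone in medium extracted with MTBE, dansyl-derivatized, quantified by HPLC-MS/MS; bidirectional fitting versus DMSO, viability by MTT.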

Measured: AC50

Fatty acid synthase (Homo sapiens), sequence (P49327 whole entry, looked up): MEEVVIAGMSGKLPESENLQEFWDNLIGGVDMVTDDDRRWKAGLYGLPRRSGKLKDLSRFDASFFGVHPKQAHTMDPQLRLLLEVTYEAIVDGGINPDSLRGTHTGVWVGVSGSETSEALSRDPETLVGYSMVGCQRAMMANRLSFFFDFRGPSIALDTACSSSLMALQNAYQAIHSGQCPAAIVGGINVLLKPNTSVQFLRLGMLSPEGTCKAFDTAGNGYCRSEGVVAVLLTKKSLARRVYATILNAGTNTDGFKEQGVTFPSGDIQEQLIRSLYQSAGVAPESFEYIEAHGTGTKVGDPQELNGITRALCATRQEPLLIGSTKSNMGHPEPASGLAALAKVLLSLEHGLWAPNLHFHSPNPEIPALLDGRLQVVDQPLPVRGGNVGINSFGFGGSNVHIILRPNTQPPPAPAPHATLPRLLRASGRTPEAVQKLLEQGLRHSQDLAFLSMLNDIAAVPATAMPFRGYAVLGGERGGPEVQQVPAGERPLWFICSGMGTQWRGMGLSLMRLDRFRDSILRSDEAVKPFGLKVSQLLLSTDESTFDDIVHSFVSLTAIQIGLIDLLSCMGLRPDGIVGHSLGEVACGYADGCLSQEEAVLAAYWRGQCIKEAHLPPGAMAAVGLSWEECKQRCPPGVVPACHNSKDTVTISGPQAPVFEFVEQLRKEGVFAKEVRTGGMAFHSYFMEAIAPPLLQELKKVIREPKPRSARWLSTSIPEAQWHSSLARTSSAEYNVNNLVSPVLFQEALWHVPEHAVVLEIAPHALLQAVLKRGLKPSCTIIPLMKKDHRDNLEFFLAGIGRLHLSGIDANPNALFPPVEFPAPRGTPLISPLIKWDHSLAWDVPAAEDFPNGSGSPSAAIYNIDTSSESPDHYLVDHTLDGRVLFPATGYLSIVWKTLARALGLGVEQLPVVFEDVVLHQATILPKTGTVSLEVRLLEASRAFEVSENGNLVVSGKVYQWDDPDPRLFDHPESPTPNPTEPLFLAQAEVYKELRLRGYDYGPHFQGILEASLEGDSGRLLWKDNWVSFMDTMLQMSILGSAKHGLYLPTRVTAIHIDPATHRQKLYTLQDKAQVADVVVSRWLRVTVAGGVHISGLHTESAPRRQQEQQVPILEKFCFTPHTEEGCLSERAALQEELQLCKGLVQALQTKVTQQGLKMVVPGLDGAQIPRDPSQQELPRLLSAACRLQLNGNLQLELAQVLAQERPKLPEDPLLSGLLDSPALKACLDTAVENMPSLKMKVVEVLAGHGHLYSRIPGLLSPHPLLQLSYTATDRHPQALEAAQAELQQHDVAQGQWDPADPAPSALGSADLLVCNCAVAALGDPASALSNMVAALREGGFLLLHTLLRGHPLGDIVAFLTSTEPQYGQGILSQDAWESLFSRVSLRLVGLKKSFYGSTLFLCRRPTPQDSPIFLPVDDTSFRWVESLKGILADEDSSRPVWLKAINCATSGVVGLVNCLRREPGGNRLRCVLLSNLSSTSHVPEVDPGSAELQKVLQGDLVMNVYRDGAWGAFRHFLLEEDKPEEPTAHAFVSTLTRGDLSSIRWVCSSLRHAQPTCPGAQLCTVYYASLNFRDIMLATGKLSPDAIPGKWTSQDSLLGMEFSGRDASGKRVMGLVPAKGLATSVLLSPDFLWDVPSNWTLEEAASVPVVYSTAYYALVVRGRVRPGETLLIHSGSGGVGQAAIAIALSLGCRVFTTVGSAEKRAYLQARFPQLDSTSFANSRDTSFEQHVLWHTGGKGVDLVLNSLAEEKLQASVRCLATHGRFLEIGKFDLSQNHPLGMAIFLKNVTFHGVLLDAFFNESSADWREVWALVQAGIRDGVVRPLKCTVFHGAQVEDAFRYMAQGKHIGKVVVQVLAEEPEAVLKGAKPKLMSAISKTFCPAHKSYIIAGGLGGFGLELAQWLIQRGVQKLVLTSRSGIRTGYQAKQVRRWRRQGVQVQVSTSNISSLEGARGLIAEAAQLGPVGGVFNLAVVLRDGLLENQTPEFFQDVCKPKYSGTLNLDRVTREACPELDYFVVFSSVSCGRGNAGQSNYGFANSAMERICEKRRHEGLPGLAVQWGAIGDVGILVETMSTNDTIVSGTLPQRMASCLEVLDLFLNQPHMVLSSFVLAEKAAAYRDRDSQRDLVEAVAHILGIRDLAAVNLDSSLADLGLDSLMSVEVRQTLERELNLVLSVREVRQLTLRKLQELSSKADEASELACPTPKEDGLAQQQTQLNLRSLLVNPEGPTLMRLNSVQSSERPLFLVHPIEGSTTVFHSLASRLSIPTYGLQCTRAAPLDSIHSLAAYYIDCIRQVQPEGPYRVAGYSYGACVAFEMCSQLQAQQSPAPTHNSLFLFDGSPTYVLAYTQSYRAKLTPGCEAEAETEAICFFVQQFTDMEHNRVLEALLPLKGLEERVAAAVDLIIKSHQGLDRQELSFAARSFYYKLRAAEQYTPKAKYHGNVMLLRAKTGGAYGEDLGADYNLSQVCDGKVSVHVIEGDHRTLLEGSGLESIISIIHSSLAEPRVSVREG

Nc1ccc(Cl)cc1
active: [4] 50 µM | [5] 16.5 µM | [12] 28 µM
not listed: [15] | [16]
inactive: all other assays above

Cc1ccc(N)cc1N
active: [7] 14.7 µM | [12] 21.6 µM
not listed: [3] | [5]
inactive: all other assays above

Nc1cc2c3c(c1)C(c1ccccc1)=N[C@@H](NC(=O)c1cccnc1)C(=O)N3CC2
active: [1] 27.6 µM | [2] 18.3 µM | [3] 76.8 µM | [4] 33.8 µM | [5] 3.44 µM | [12] 31.8 µM
inactive: all other assays above

CCOP(=S)(OCC)SCn1nnc2ccccc2c1=O
inactive: [1] | [2] | [3] | [4] | [15] | [16]
active: [5] 8.4 µM

CCCCOCCOP(=O)(OCCOCCCC)OCCOCCCC
inactive: [1] | [2] | [3] | [4] | [15] | [16] | [5]

O=S1(=O)OCC2C(CO1)C1(Cl)C(Cl)=C(Cl)C2(Cl)C1(Cl)Cl (stereo not given)
inactive: [2] | [15] | [16]
active: [1] 2.84 µM | [3] 9.67 µM | [4] 7.77 µM | [5] 1.03 µM
